tested on: LTK; conditions: concentration: 1 μM, replicates: in singlicate; n = 1
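Note: KINOMEscan kinase panel screen.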

Point of comparison: `COc1cccc(NC(=O)Nc2ccc(C)c(-c3ccc(C(=O)Nc4ccncc4)cc3)c2)c1` [GSK1398474], “%Inh” value 23%. Against it:
- COc1ccc(Nc2nccc(-c3ccc(NC(=O)c4cc5cc(F)ccc5[nH]4)cc3)n2)cc1 [GSK1229496] — lower, 0%
- Cc1cccc2c(-c3ccncn3)c(-c3ccc(F)cc3)nn12 [GW515532] — lower, 0%
- NS(=O)(=O)c1cccc(N/C=C2\C(=O)Nc3ccc(S(=O)(=O)Cc4c(Cl)cccc4Cl)cc32)c1 [GSK398099] — lower, 0%
- O=C(Nc1n[nH]c2nc(-c3ccco3)c(Br)cc12)C1CCN(Cc2ccccc2)C1.O=C(O)[C@H](O)[C@@H](O)C(=O)O (stereo not drawn) [SB-742034] — lower, 11%
- COc1ccc(-c2coc3ccc(-c4nnc(C)o4)cc23)cc1 — lower, 0%
- O=c1cc(N2CCOCC2)nc2n(Cc3ccccc3F)ccn12 [GSK2297428] — lower, 21%
- COC(=O)c1cccc(NC(=O)NC2CCN(c3ccnc(Nc4ccc(F)cc4)n3)C2)c1 (stereo not drawn) [GSK1379725] — lower, 17%
- Cc1c(Cn2c(C)c(C)n3c(=O)cc(N4CCOCC4)nc23)cccc1C(F)(F)F [GSK2328680] — lower, 0%
- CNC(=O)c1ccc(C)c(-n2c(C)cc(OCc3ccc(F)cc3F)c(Br)c2=O)c1 — lower, 0%
- COc1ccc(Nc2nccc(N3CCC(NC(=O)c4cc5ccccc5s4)C3)n2)cc1 (stereo not drawn) [GSK1379738] — lower, 0%
- CC(=O)c1cccc(NC(=O)NC2CCN(c3ccnc(Nc4ccc(F)cc4)n3)C2)c1 (stereo not drawn) [GSK1379710] — lower, 0%
